Experimental findings from PubChem BioAssay (Tox21) are described below.

Experiment [1] can be described thus: qHTS assay to test for compound auto fluorescence at 535 nm (green) in HEK293 cells (AID 720680).
Experiment [2] is described as follows: qHTS assay to test for compound auto fluorescence at 460 nm (blue) in HEK293 cell free culture (AID 720681). An outline of the steps:
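Test compounds were pinned into cell-free culture medium (DMEM with 10% FBS) and fluorescence was read directly at Ex/Em 405/460 nm. Signals were expressed as fluorescence equivalents of triamterene, with DMSO vehicle as control.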

Experiment [3] can be described thus: qHTS assay to test for compound auto fluorescence at 535 nm (green) in HEK293 cell free culture (AID 720682). An outline of the steps:
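Green-label autofluorescence (485 nm excitation, 535 nm emission) measured on compound added to cell-free culture medium (DMEM, 10% FBS). Output is expressed relative to fluorescein.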
On the technique in general: qHTS replaces the single test concentration by a dilution series.

Experiment [4] can be described thus: qHTS assay to test for compound auto fluorescence at 590 nm (red) in HEK293 cell free culture (AID 720683). In a few lines: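 Tox21 10K library compounds were pinned into cell-free DMEM with 10% FBS and fluorescence was read at excitation 540 nm. Activity is expressed as Rose Bengal sodium equivalency.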
The nature of experiment [5]: qHTS assay to test for compound auto fluorescence at 590 nm (red) in HepG2 cell free culture (AID 720684). An outline of the steps:
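Ex 540 / Em 590 nm read of compound in cell-free MEM (10% FBS). Rose Bengal sodium reference.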

Experiment [6] in a line: qHTS assay to test for compound auto fluorescence at 460 nm (blue) in HepG2 cell free culture (AID 720685). In a few lines: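 Cell-free plates of MEM plus 10% FBS received 23 nL compound or DMSO vehicle; blue-channel (405/460 nm) intensity scored against triamterene as reference fluorophore.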
Experiment [7] can be described thus: qHTS assay to test for compound auto fluorescence at 535 nm (green) in HepG2 cell free culture (AID 720686).
Experiment [8] can be described thus: qHTS assay to test for compound auto fluorescence at 460 nm (blue) in HepG2 cells (AID 720687). An outline of the steps:
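Cells (2,000/well in MEM with 10% FBS) attached overnight at 37 C, then were exposed to compound or DMSO for 1 hr at 37 C, 5% CO2. Fluorescence read at Ex/Em 405/460 nm, expressed as triamterene-equivalent signal.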

Experiment [9] concerns the target Glucocorticoid receptor (Homo sapiens) (UniProt P04150). In words: qHTS assay to identify small molecule agonists of the glucocorticoid receptor (GR) signaling pathway (AID 720691; active = well fitted activation curve with a large enough effect in the signal ratio in the repeat runs, not every such curve was filed as active; inconclusive = weak or mixed curves, or effect the other way; inactive = no such curve, though single readings can be large or run the other way; the % refers to the signal ratio; note: potency is the fitted concentration of half-maximal effect). In a few lines:
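Cells: GR-bla HeLa, endogenous GR with stably integrated GRE-beta-lactamase reporter. Treatment 18 h, 37 C, compounds delivered in DMSO. Detection via LiveBLAzer B/G FRET substrate, 2 h RT, fluorescence intensity.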

The target is the same in experiment [10]. The experiment in a line: qHTS assay to identify small molecule antagonists of the glucocorticoid receptor (GR) signaling pathway (AID 720692; active = well fitted inhibition curve with a large enough effect in the signal ratio in the repeat runs, not every such curve was filed as active; inconclusive = weak or mixed curves, or effect the other way; inactive = no such curve, though single readings can be large or run the other way; the % refers to the signal ratio). An outline of the steps:
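Quantitative HTS in antagonist format: HeLa cells expressing endogenous GR and a stably integrated GRE-bla reporter, stimulated with 5 nM dexamethasone (final) alongside test compounds for 18 h.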

Experiment [11] in a line: qHTS assay to identify small molecule antagonists of the glucocorticoid receptor (GR) signaling pathway - cell viability counter screen (AID 720693). Note: nearly all actives have a fitted effect of over 55% in size. Note: potency is the fitted concentration of half-maximal effect.
Experiment [12] can be described thus: qHTS assay for identifying genotoxic compounds that show differential cytotoxicity against isogenic chicken DT40 cell lines with known DNA damage response pathways - wild type cell line (AID 743012). Note: nearly all actives have a fitted effect of over 60% in size. Note: potency is the fitted concentration of half-maximal effect. In a few lines: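 Luminescent ATP viability signal (CellTiter-Glo, 30 min RT) recorded after wild type DT40 cells were incubated with compounds for 40 h at 37 C/5% CO2.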

A short description of experiment [13]: qHTS assay for identifying genotoxic compounds that show differential cytotoxicity against isogenic chicken DT40 cell lines with known DNA damage response pathways - Rev3 mutant cell line (AID 743014). Note: nearly all actives have a fitted effect of over 55% in size. Note: potency is the fitted concentration of half-maximal effect.
The nature of experiment [14]: qHTS assay to identify small molecule antagonists of the androgen receptor (AR) signaling pathway using the MDA cell line - cell viability counter screen (AID 743041; note: nearly all actives have a fitted effect of over 45% in size; note: potency is the fitted concentration of half-maximal effect). An outline of the steps:
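In this qHTS counter assay, fluorescence intensity after CellTiter-Fluor addition indicated viability of MDA-kb2 AR-luc cells given compounds and R1881 for 16 h at 37C.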

Experiment [15] in a line: qHTS assay for identifying genotoxic compounds that show differential cytotoxicity against isogenic chicken DT40 cell lines with known DNA damage response pathways - Rad54/Ku70 mutant cell line (AID 743015). Note: nearly all actives have a fitted effect of over 60% in size. Note: potency is the fitted concentration of half-maximal effect.
A short description of experiment [16]: qHTS assay to identify small molecule antagonists of the androgen receptor (AR) signaling pathway - cell viability counter screen (AID 743033; note: nearly all actives have a fitted effect of over 45% in size; note: potency is the fitted concentration of half-maximal effect).
Experiment [17] concerns the target Androgen receptor (Homo sapiens) (UniProt P10275). The experiment in a line: qHTS assay to identify small molecule agonists of the androgen receptor (AR) signaling pathway using the MDA cell line (AID 743040; note: nearly all actives have a fitted effect of over 20% in size). In a few lines: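 Cell-based luciferase reporter: MDA-kb2, MMTV promoter (AR + GR response elements). 16 h compound exposure at 37C; ONE-Glo, 30 min RT, luminescence.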

The target is the same in experiment [18]. The experiment in a line: qHTS assay to identify small molecule antagonists of the androgen receptor (AR) signaling pathway (AID 743035; active = well fitted inhibition curve with a large enough effect in the signal ratio in the repeat runs, not every such curve was filed as active; inconclusive = weak or mixed curves, or effect the other way; inactive = no such curve, though single readings can be large or run the other way; the % refers to the signal ratio; note: potency is the fitted concentration of half-maximal effect). In a few lines:
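Quantitative HTS of the Tox21 10K library used HEK293 AR-UAS-bla cells stimulated with R1881 alongside compound for 16 h at 37C, followed by beta-lactamase FRET detection (LiveBLAzer B/G, 2 h, RT).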

Experiment [19] shares this target. The experiment in a line: qHTS assay to identify small molecule antagonists of the androgen receptor (AR) signaling pathway using the MDA cell line (AID 743042; note: nearly all actives have a fitted effect of over 55% in size; note: potency is the fitted concentration of half-maximal effect). In a few lines:
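MDA-kb2 cells (human breast carcinoma, stably carrying an MMTV-luciferase reporter responsive to AR and GR) were plated at 3,000 cells/well and preincubated 5 hr at 37C, then given compound plus R1881 agonist for 16 h. ONE-Glo luminescence was read.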

Unmarked numbers belong to inactive results. Calls of active or inactive are those of the source. Unless noted, calls come from the whole dose curve; as a rule, active = well fitted curve in the direction sought with a large enough effect in the repeat runs; inconclusive = weak or mixed curves; inactive = no such curve, though single readings can be large; an effect the other way counts as inactive or inconclusive.
% is set by controls: 0 for no effect and ±100 for the full control effect.

Chain of Androgen receptor (Homo sapiens) (P10275 whole entry, looked up): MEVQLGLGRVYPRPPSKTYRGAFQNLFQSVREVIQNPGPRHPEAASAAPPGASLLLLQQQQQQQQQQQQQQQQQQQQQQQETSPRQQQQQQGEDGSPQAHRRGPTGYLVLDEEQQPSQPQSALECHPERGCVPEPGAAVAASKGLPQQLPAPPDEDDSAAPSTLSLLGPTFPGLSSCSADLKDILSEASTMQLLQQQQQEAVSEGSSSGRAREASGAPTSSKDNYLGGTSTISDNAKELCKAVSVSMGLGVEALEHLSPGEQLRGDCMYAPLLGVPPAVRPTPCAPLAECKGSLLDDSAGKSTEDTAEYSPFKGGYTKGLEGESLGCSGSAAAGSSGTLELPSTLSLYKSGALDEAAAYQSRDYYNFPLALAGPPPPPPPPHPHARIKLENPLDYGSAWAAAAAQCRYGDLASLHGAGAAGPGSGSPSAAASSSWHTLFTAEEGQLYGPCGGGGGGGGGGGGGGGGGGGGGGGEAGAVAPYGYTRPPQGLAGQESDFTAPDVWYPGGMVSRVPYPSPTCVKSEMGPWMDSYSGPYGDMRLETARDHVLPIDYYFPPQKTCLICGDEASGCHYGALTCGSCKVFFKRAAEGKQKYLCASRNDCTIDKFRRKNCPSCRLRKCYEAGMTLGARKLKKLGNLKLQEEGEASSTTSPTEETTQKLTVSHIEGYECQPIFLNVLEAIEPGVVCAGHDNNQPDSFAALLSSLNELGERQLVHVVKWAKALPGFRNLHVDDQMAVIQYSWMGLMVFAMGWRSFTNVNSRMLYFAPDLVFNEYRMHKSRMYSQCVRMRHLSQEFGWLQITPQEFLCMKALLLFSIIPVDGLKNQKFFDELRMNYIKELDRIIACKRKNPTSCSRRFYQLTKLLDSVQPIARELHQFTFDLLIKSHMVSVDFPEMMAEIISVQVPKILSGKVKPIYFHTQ
Chain of Glucocorticoid receptor (Homo sapiens) (P04150 whole entry, looked up): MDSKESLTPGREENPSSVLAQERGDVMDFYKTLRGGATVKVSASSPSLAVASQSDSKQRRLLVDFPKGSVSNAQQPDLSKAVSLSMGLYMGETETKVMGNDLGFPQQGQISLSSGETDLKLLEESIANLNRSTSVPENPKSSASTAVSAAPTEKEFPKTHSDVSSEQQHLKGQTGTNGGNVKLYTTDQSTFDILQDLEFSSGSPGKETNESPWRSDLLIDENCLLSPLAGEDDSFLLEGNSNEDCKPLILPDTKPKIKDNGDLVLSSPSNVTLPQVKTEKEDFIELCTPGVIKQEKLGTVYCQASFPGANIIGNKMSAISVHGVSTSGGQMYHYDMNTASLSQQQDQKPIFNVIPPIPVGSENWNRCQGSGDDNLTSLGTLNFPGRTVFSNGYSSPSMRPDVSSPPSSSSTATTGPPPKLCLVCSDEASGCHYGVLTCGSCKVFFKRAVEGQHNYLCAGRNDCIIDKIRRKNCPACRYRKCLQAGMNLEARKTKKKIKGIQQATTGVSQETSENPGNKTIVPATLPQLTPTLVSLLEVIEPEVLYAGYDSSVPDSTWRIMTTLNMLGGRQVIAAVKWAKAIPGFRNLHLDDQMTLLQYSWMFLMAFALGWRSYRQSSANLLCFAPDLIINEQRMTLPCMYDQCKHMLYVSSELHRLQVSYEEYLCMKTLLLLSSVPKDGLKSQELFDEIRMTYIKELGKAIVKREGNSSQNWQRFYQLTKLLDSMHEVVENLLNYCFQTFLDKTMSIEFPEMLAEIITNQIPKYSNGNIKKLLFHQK

In the case of `CC(C(=O)O)c1ccc(-c2ccccc2)c(F)c1` (stereo unspecified), the molecule was classed as inactive in experiment [1], in [3], in experiment [4], in experiment [5] and in experiment [7]. Besides, the Potency result in [2], in [6], in experiment [8], in [9], in [10] and in experiment [11] was “inactive” throughout. The Potency entry in experiment [12], in [13] and in experiment [14] was “inactive” each time.
For `CCOC(=O)CC(=O)c1cc(F)c(Cl)nc1Cl`, the molecule was classed as inactive in experiment [1], in experiment [3], in experiment [4], in experiment [5] and in [7]. Further, the Potency result in experiment [2], in experiment [6], in [8], in experiment [9], in experiment [10] and in [11] was “inactive” each time. The Potency result in experiment [13], in [15], in experiment [16] and in experiment [14] was “inactive” each time.
For the molecule `CC[C@@H]1C[C@H](N(Cc2cc(C(F)(F)F)cc(C(F)(F)F)c2)C(C)=O)c2cc(C(F)(F)F)ccc2N1C(=O)OC(C)C`, the molecule was classed as inactive in experiment [1], in [3], in experiment [4], in experiment [5] and in [7]. Besides, the Potency entry in experiment [2], in [6], in experiment [8], in [9], in experiment [10] and in experiment [11] was “inactive” in each case. Besides, the Potency result in [16] and in experiment [14] was “inactive” throughout. Besides, the Potency in experiment [12] is 27.3 µM (active).
For the molecule `CCN(CC)CCOc1ccc2c(c1)C(=O)c1cc(OCCN(CC)CC)ccc1-2`, the molecule was classed as inactive in experiment [1], in experiment [3], in experiment [4], in [5] and in experiment [7]. The Potency entry in experiment [2], in [6], in experiment [8], in experiment [9], in experiment [11] and in experiment [16] was “inactive” each time. Also, the Potency result in experiment [14] is “inactive”. For the same molecule, the Potency was 5.31 µM (active) in [12], 2.66 µM (active) in experiment [13] and 5.96 µM (active) in [15].
As for `Cc1cc(O)ccc1N`, the molecule was classed as inactive in experiment [1], in [3], in experiment [4], in experiment [5] and in experiment [7]. For the same molecule, the Potency entry in [2], in experiment [6], in [8], in experiment [9], in experiment [11] and in [17] was “inactive” throughout. The Potency in experiment [12] was 13.8 µM (active); in [13], 6.14 µM (active); in experiment [15] it was 9.74 µM (active).
As for `NC(N)=NN=C(/C=C/c1ccc([N+](=O)[O-])o1)/C=C/c1ccc([N+](=O)[O-])o1`, the molecule was classed as inactive in experiment [1], in experiment [3], in [4], in [5] and in experiment [7]. The Potency entry in [2], in [6], in experiment [8] and in experiment [17] was “inactive” in each case. Also, the Potency in experiment [9] is 6.74 µM [inconclusive] (active); in [11] it was 5.35 µM (active); in experiment [12] it was 1.5 µM (active); in experiment [13], 0.75 µM (active); in [15], 1.88 µM (active); in experiment [16] it was 9.52 µM (active). Besides, the Potency in [18] is 5.35 µM (active); in experiment [14], 23.7 µM (active); in [19] it was 5.96 µM (active).
Turning to `O=C(O)[C@@H]1[C@H]2C[C@H]3c4[nH]c5ccccc5c4CCN3C[C@@H]2CC[C@@H]1O`, the fluorescence, % of fluorescein in experiment [1] was -0.047% [at 18.6 µM]. Also, the fluorescence, % of fluorescent control was 4.98% [at 18.6 µM] in experiment [2], 0.0861% [at 18.6 µM] in [4], 4.25% [at 18.6 µM] in experiment [6] and 5.05% [at 18.6 µM] in experiment [8]. Moreover, the activity change in experiment [3] is -0.0263% [at 18.6 µM]. For the same molecule, the fluorescence, % of Rose Bengal in [5] is -0.199% [at 18.6 µM]. Also, the fluorescence, % of fluorescein control in [7] is 0.287% [at 18.6 µM]. The Potency entry in experiment [9], in experiment [10], in experiment [11], in experiment [13], in experiment [16] and in experiment [18] was “inactive” throughout. Further, the Potency entry in experiment [17], in experiment [14] and in experiment [19] was “inactive” throughout.
Regarding `CC(C)(C)C1CCCCC1O` (stereo unspecified), the call in experiment [1], in experiment [3], in [4], in [5] and in [7] was inactive. In addition, the Potency entry in [2], in experiment [6], in experiment [8], in experiment [9], in experiment [10] and in [11] was “inactive” in each case. The Potency entry in [13], in experiment [15] and in experiment [14] was “inactive” throughout.
